TDP1 cell noCPT: qHTS for Inhibitors of human tyrosyl-DNA phosphodiesterase 1 (TDP1): qHTS in cells in absence of CPT; DT40 Tdp1-/- hTDP1 cells, no CPT, ATP luminescence, 48 h; Potency, µM (highest dose often 46.2 µM), for the others: at the highest dose activity change, negative = growth inhibition, most hits filed as inhibitors; hit rate 15% among 420,000; further: potency means the concentration at half of the fitted maximal effect; nearly all actives have a fitted effect of over 55% in size
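Growth of hTDP1-complemented DT40 Tdp1-knockout cells is measured by ATP luminescence after at least 48 hr compound exposure at 37 °C, with DMSO substituting for the 20 nM CPT used in the parallel screen.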
HT1080NT lethal: qHTS for induction of synthetic lethality in tumor cells producing 2HG: qHTS for the HT-1080-NT fibrosarcoma cell line; HT-1080-NT fibrosarcoma viability, CellTiter-Glo ATP luminescence, 48 h; Potency, µM (top dose mostly 46.1 µM), inactives show top-dose activity, negative = less viability, hits mostly cytotoxic; hit rate 1.6% among 360,000;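 further: NT is the 2HG producing partner of a matched IDH1 knockdown line; potency means the concentration at half of the fitted maximal effect; 0% = DMSO-treated cells and -100% = media-only wells without cells; nearly all actives have a fitted effect of over 55% in size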
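Compounds were tested in concentration-response format on HT-1080-NT cells for 48 hours at 37 degrees C. Cell viability came from CellTiter-Glo luminescence; curves were classified by r2, response magnitude and activity.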
HT1080 IDH1KD tx: qHTS for induction of synthetic lethality in tumor cells producing 2HG: qHTS for the HT-1080-IDH1KD cell line. HT-1080 IDH1 knockdown viability, ATP luminescence, 48 h. Potency, µM (series often up to 46.1 µM), inactives show at the top dose activity, negative = toxicity, usual class: cytotoxic. hit rate 2% among 360,000;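 further: potency means the concentration at half of the fitted maximal effect; 0% = DMSO wells and -100% = cell-free medium wells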
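After a 2 h attachment period, IDH1KD HT-1080 cells took pin-transferred compound for 48 h at 37 °C; ATP-based luminescence after 10 min room-temperature reagent incubation reported viability.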
uPA generation: qHTS for Inhibitors of Cell Surface uPA Generation; cell surface uPA generation assay, qHTS; Potency, µM (titrated, usually from 38.3 µM), inactives show at the highest dose activity change, negative = inhibition, most hits filed as inhibitors; hit rate 0.31% among 330,000; AID 540303, 2011; active means well fitted inhibition curve with a large enough effect; inconclusive means small, poorly fitted or top-dose-only effect; inactive means no such curve, though single readings can be large or run the other way; tested in mouse RAW 264.7 cells; further: potency means the concentration at half of the fitted maximal effect; nearly all actives have a fitted effect of over 55% in size
IL-1B inflam inh: qHTS for Inhibitors of Inflammasome Signaling: IL-1-beta AlphaLISA Primary Screen. hit rate 4.7% among 360,000. activity change, % at 57.5 µM. THP-1 LPS/ATP IL-1B secretion, AlphaLISA, 16 h; active compounds read low; in the data active means activity change below about -50%; inconclusive means mostly about -30% to -49%
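Secreted IL-1B measured by AlphaLISA bead assay after 16 h compound exposure of THP-1 cells; compounds (final up to 57.5 uM) added 1 h before LPS (250 ng/mL) and ATP (1.25 mM) stimulation; lower signal means less secretion.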
TDP1 cell CPT: qHTS for Inhibitors of human tyrosyl-DNA phosphodiesterase 1 (TDP1): qHTS in cells in presence of CPT; chicken DT40 Tdp1-/-;hTDP1 cells + 20 nM CPT, ATP luminescence, 48 h; Potency, µM (titrated, usually from 46.2 µM), inactives show at the highest dose activity change, negative = growth inhibition, hits mostly inhibitors; hit rate 12% among 420,000; AID 686979, 2013; further: potency means the concentration at half of the fitted maximal effect; nearly all actives have a fitted effect of over 55% in size
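Cell growth measured by CellTiter-Glo luminescence after a minimum 48 h, 37 C compound exposure with 20 nM CPT in Tdp1-knockout DT40 cells stably expressing hTDP1, seeded 400/well; qHTS titration format.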
An asterisk follows results filed as active; ? = inconclusive; . = not tested or not shown; ! = not confirmed by another sample. Sampled rows, rich in hits. Any-hit rate of the full collection: about 19%. Unless noted, the call rests on the fitted dose curve; in most records, active means well fitted curve in the direction sought with a large enough effect; inconclusive means small, poorly fitted or top-dose-only effect, or another doubt; inactive means no such curve, though single readings can be large; an effect the other way counts as inactive or inconclusive. Unless noted, on the % scale 0 is the no-effect control and ±100 the full control effect.

SMILES	TDP1 cell noCPT	HT1080NT lethal	HT1080 IDH1KD tx	uPA generation	IL-1B inflam inh	TDP1 cell CPT
Cc1c(C(=O)NCc2cccs2)sc(=O)n1Cc1ccc(S(C)(=O)=O)cc1	?	1.7%	-0.7%	.	?	?
Cc1cc(C)cc(C(=O)NC(=S)Nc2ccc(-c3cc4ccccc4oc3=O)cc2)c1	?	2.7%	15.4%	-0.6%	0.0	?
CCOc1ccc(C(=O)NCc2nc(-c3ccc(Cl)cc3)no2)cc1OCC	?	.	.	.	.	-18.7%
O=C(Cc1cccs1)N(c1ccc(Br)cc1)C1C=CS(=O)(=O)C1 (configuration not stated)	?	13.1%	14.4%	0.0%	14.9	16.4µM*
COc1ccc(-c2cc(C)no2)cc1S(=O)(=O)Nc1cccc(C)c1	-25.9%	-18.0%	?	?	10.8	-8.8%
Cc1ccc(S(=O)(=O)N2CCN(c3nc(-c4cccnc4)nc4ccccc34)CC2)cc1	11.2µM*	19.3%	1.1%	.	.	12.6µM*
Nc1ccn([C@@H]2O[C@H](CO)[C@@H](O)C2(F)F)c(=O)n1	0.0094µM*	.	.	.	.	0.0094µM*
O=C(O)CC1COc2ccccc2N1S(=O)(=O)c1ccc(Br)cc1 (configuration not stated)	-23.9%	5.2%	2.1%	-2.4%	12.6	24.6%
COc1ccc(NC(=O)Nc2ccc3c(c2)OCO3)c(C)c1	-14.7%	-0.6%	-1.5%	0.0%	?	-4.8%
COc1ccc(N(CC(=O)N2CCN(C)CC2)S(=O)(=O)c2ccccc2)cc1	9.1%	-5.1%	-3.0%	-1.7%	14.0	3.5%
CC(=O)Nc1ccc(CN2C(=O)C(CCc3ccccc3)ON=C2c2cnccn2)cc1 (configuration not stated)	?	-8.2%	-6.0%	.	0.5	?
Cc1ccc(SCc2nc3ccccc3n2CC(=O)Nc2ccc(Cl)cc2)cc1	?	?	?	.	-2.3	20.6µM*
O=C1N=C(N2CCCCC2)SC1=C1CCCC1	-21.5%	7.0%	-2.7%	.	-14.9	1.6%
C[C@H](CO)N1C[C@H](C)[C@@H](CN(C)C(=O)Nc2ccc(C(F)(F)F)cc2)Oc2c(cccc2N(C)C)C1=O	23.1µM*	0.0%	0.2%	10.5%	12.4	?
O=c1cnn(-c2ccccc2)c(-c2ccccc2)c1	18.4µM*	?	?	.	5.9	?
O=C(Nc1ccc(Br)cc1F)c1cc2nc(-c3ccco3)cc(C(F)(F)Cl)n2n1	-10.4%	.	.	.	.	-13.0%
O=S(=O)(c1ccc(SCc2c(F)cccc2Cl)nc1)N1CCCC1	?	-1.4%	-5.4%	.	11.4	?
CC(C)NC(=O)N(C)C[C@H]1Oc2c(NC(=O)Nc3ccc(C(F)(F)F)cc3)cccc2C(=O)N([C@H](C)CO)C[C@@H]1C	18.4µM*	-8.0%	-10.7%	7.1%	?	?
O=C(Nc1ccc(N2CCN(C(=O)c3ccco3)CC2)cc1)c1ccc(F)cc1	20.6µM*	16.8%	17.9%	4.6%	-19.9	?
O=C(O)c1cccc(NC(=S)N/N=C/c2ccccc2OCc2cccc(Br)c2)c1	?	0.6%	8.6%	2.4%	7.0	23.1µM*
Cc1ccc(-c2[nH]ncc2CNCc2ccc(CN(C)C)cc2)cc1	22.4µM*	.	.	.	.	12.6µM*
CCC(CO)Oc1cc(NCc2ccc(OC)cc2)c2ncn(C(C)C)c2c1 (configuration not stated)	?	0.4%	-5.8%	21.5%	-4.8	?
COc1cnn(-c2ccc(F)cc2)c(=O)c1Br	-0.5%	-0.5%	6.4%	3.0%	-4.1	-19.9%
CCCCCCCCN1C(=O)[C@H](CC(=O)N2CCN(C(=O)OCC)CC2)C[C@@]2(C(=O)OC)CCCCC=C12	20.6µM*	?	?	.	-8.3	?
CCOc1ccc(NC(=O)CCS(=O)(=O)c2cccc3nonc23)cc1	-22.5%	.	.	.	.	-13.6%
SMILES	TDP1 cell noCPT	HT1080NT lethal	HT1080 IDH1KD tx	uPA generation	IL-1B inflam inh	TDP1 cell CPT
COc1ccc(N2CCN(CCNC(=O)c3ccc4c(c3)[nH]c(=S)n3c5ccccc5nc43)CC2)cc1	2.06µM*	?	-29.0%	-0.8%	-1.6	4.61µM*
CSc1nc(S(C)(=O)=O)nc2[nH]c(=O)[nH]c12	1.2%	13.0%	1.5%	5.8%	4.4	-5.8%
CCCSc1ncc(Cl)c(C(=O)Nc2ccc(S(=O)(=O)N3CCC(C)CC3)cc2)n1	14.6µM*	.	.	.	.	?
O=C(N/N=C/c1ccc(-c2cccc([N+](=O)[O-])c2)o1)c1ccccc1O	?	-6.5%	-19.1%	0.1%	-2.3	?
CCc1ccc(Nc2ncc3c(n2)CC(C)(C)CC3=O)cc1	-17.6%	-22.4%	-9.8%	-2.2%	-61.1*	-11.1%
O=C(c1cccc(C(F)(F)F)c1)C1CCCN(Cc2cccn2-c2ccccn2)C1 (configuration not stated)	14.6µM*	?	?	-8.6%	-91.4*	14.6µM*
CCOC(=O)c1[nH]c2cc3c(cc2c1NC(=O)CN1CCCC1)OCO3	?	10.9%	9.1%	2.2%	5.8	-7.4%
COc1ccc(CNC(=O)C[C@H]2C[C@H](C(=O)N(C(C)C)C(C)C)[C@@]3(C)c4[nH]c5ccc(Cl)cc5c4CCN3C2=O)cc1OC	18.4µM*	-18.8%	-24.2%	?	-24.5	18.4µM*
COc1cccc(Cc2n[nH]c(=S)n2Cc2ccco2)c1	-11.0%	-4.9%	-20.7%	10.8%	26.0	-23.7%
CN(C)Cc1ccccc1-c1nc(NC2CCNCC2)c2ccccc2n1	0.651µM*	.	.	.	.	0.366µM*
Cc1ccc(S(=O)(=O)N2CC3=C(C2)C2CC2(C)C3)cc1 (configuration not stated)	?	-3.8%	-9.5%	.	16.7	-15.8%
CCOC(=O)Cn1cc(C#N)c2ccccc21	-3.0%	-16.4%	-13.5%	-0.6%	-7.9	-0.5%
COc1ccc(C(CNC(=O)c2oc3ccc(OC)cc3c2C)N2CCCC2)cc1 (configuration not stated)	16.4µM*	?	-17.4%	-7.0%	?	23.1µM*
C/C(=N\NC(=O)Cn1c(C)nc2ccccc21)c1cccs1	20.6µM*	?	-25.5%	-2.4%	-3.0	14.6µM*
N#C/C(=C\c1ccc(Oc2ccc(C(F)(F)F)cc2[N+](=O)[O-])cc1)c1nc2ccccc2[nH]1	20.6µM*	-7.8%	-7.6%	-0.4%	-13.0	-74.3%
CC(C)(C)Cc1c(-c2cccc(Br)c2)nc2ccc(Br)cn12	?	0.5%	9.0%	.	-13.9	?

Compound activity: PubChem BioAssay, National Center for Advancing Translational Sciences (NCATS)
